Sampled rows, rich in hits. Any-hit rate of the full collection: about 3.2%.
AmpC inh detg – blocks E. coli AmpC beta-lactamase in detergent assay; 370,000 tested, 0.041% active; P00811; AmpC hydrolysis of nitrocefin, absorbance 480 nm, 0.01% Triton; Potency, µM (highest dose often 114 µM), for the others: at the top dose activity change, negative = inhibition, usual class: inhibitors;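 note: 0% = no-compound wells and -100% = no-enzyme wells; nearly all actives have a fitted effect of over 25% in size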
Target sequence (P00811 whole entry, looked up): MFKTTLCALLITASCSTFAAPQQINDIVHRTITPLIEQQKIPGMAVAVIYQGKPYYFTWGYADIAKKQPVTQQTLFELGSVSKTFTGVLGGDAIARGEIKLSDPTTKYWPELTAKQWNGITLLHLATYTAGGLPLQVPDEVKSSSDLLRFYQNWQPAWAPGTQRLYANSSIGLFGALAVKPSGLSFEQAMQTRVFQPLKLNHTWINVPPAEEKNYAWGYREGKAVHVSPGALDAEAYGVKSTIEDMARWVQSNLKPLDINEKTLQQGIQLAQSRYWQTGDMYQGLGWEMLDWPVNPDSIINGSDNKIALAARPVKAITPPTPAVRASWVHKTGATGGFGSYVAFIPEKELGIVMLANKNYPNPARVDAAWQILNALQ
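AmpC (5.3 nM in the dispensed reagent) in 20 mM phosphate pH 7.0 with 0.01% (detergent screen) or 0.0001% Triton X-100 was preincubated with compounds for 15 min at room temperature. Nitrocefin was then added from an 800 uM solution, and hydrolysis was followed at 480 nm.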
Sm TGR inh – blocks Schistosoma mansoni thioredoxin glutathione reductase; Q962Y6; purified TGR, DTNB reduction, TNB absorbance 405 nm; Potency, µM (doses to about 114 µM), for inactives: at the top dose activity change, negative = inhibition, usual class: inhibitors; 360,000 tested, 3% active; AID 485364; note: nearly all actives have a fitted effect of over 60% in size
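Kinetic colorimetric format: TGR-catalysed, NADPH-driven DTNB reduction monitored via TNB absorbance. Enzyme dispensed at 20 nM; compound exposure 15 min at room temperature before reaction start.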
AMA1 RON2 block – disrupts binding of P. falciparum AMA1 to RON2; AlphaScreen AMA1-biotinylated RON2 peptide binding; AID 720542; Potency, µM (series often up to 58.2 µM), for inactives: at the top dose activity change, negative = inhibition, actives largely listed as inhibitors; 360,000 tested, 0.2% active;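 note: 0% = vehicle wells and -100% = peptide control; nearly all actives have a fitted effect of over 45% in size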
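AMA1 (3D7) with his tag at 25 nM final met compounds first, then biotinylated RON2 peptide at 25 nM; detection used donor plus acceptor beads, 10 µg/mL apiece, read by AlphaScreen after 30 min at room temperature.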
RE007 growth inh – less growth of the S. pombe RE007 Vpr strain; S. pombe RE007 Vpr strain, BacTiter-Glo ATP luminescence, 24 h; Potency, µM (top dose mostly 92.2 µM), for the others: top-dose activity change, negative = less growth, most hits filed as inhibitors; 360,000 tested, 0.21% active; AID 651644; active = well fitted falling curve with a large enough effect; inconclusive = small, poorly fitted or top-dose-only effect; inactive = no such curve, though single readings can be large or run the other way; note: nearly all actives have a fitted effect of over 50% in size
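Fission yeast RE007 carrying one integrated HIV-1 vpr copy, seeded at OD 0.01 in PMG+AL medium with 23 nL pinned compound. Grown 24 h at 30 degrees; viability read by BacTiter-Glo luminescence after 5 min.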
AmpC no deterg – inhibitors of E. coli AmpC beta-lactamase without detergent; P00811; AmpC nitrocefin hydrolysis, absorbance 480 nm, 0.0001% Triton; Potency, µM (titrated, usually from 57.1 µM), inactives show at the top dose activity change, negative = inhibition, hits mostly inhibitors; 330,000 tested, 0.52% active; AID 485341;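 note: plate controls were no compound for no effect and no enzyme for full effect; nearly all actives have a fitted effect of over 20% in size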
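AmpC (5.3 nM in the dispensed reagent) in 20 mM phosphate pH 7.0 with 0.01% (detergent screen) or 0.0001% Triton X-100 was preincubated with compounds for 15 min at room temperature. Nitrocefin was then added from an 800 uM solution, and hydrolysis was followed at 480 nm.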
* marks the source's active call; other numbers are inactive results; ? = inconclusive; / = not tested or not shown; [ ] = dose if it differs, or a comment. Unless noted, calls come from the whole dose curve; as a rule, active = well fitted curve in the direction sought with a large enough effect; inconclusive = small, poorly fitted or top-dose-only effect, or another doubt; inactive = no such curve, though single readings can be large; an effect the other way counts as inactive or inconclusive. Unless noted, % is set by controls: 0 for no effect and ±100 for the full control effect; potency is the fitted concentration of half-maximal effect.

SMILES	AmpC inh detg	Sm TGR inh	AMA1 RON2 block	RE007 growth inh	AmpC no deterg
O=C1CCCc2cc(S(=O)(=O)NCC3CCC(C(=O)NCc4ccc(F)cc4)CC3)ccc2N1 (centres undefined)	-2%	?	/	/	/
COC(=O)[C@]1(C)C[C@H]1[C@H](NP(=O)(c1ccccc1)c1ccccc1)c1ccccc1	-5%	-14%	-10%	3%	147%
COc1ccc(NC(=O)c2nc(S(=O)(=O)Cc3ccc(C)cc3)ncc2Cl)cc1	1%	?	/	/	/
Cc1ccc(C(=O)CSc2nnc3ccc4ccccc4n23)cc1	3%	-7%	/	/	/
CCN(c1ccccc1)S(=O)(=O)c1ccc(-c2cc(C)no2)s1	5%	23%	/	/	/
CCc1ccc(NC2CC(=O)N(CCc3ccc(OC)c(OC)c3)C2=O)cc1 (centres undefined)	?	14µM*	-7%	-11%	61%
COc1ccc(C(=O)NCC23C=CC(O2)C2C(=O)N(Cc4ccccc4)C(=O)C23)cc1 (centres undefined)	?	3.5µM*	8%	25µM*	17%
CC1=NN=C(c2ccccc2)C(c2c[nH]c3ccccc23)N1O (centres undefined)	0%	-2%	16%	5%	-14%
Cc1c(C(=O)NCc2ccc(Cl)cc2)sc2nc3n(c(=O)c12)CCCCC3	2%	35µM*	/	/	/
C#CCNC(=O)C1=C[C@H](C2CCCCC2)C[C@H](OCc2ccc(CO)cc2)O1	6%	20µM*	-5%	15%	99%
CCn1c(=O)c2cc(C(=O)N(CCCOC(C)C)Cc3ccco3)sc2c2ccccc21	-12%	-9%	/	/	/
CCn1c(SCC(=O)Nc2ccc3c(c2)OCO3)nc2c(c1=O)SC(C)C2 (centres undefined)	-1%	-3%	-1%	-18%	2.8µM*
CC(=O)Oc1cccc(/C=C2\C=C(c3ccc(C)cc3)OC2=O)c1	1%	/	23%	-26%	-20%
O=[N+]([O-])c1ccccc1NC(=S)N/N=C/c1ccc(O)c(O)c1	-2%	-22%	77%	-3%	4.5µM*
COc1ccccc1N1CCN(/N=C/C=C\c2ccccc2[N+](=O)[O-])CC1	-4%	10%	20µM*	4%	35%
O=C(CCS(=O)(=O)c1nc(-c2cccs2)cc(C(F)(F)F)n1)Nc1ccc(Br)cc1	6%	?	/	/	/
COc1ccc(NC(=O)c2cccc(Oc3ccccc3)c2)cn1	-8%	-1%	-3%	-8%	-18%
Clc1ccc(CN2CCC(CNc3ncnc4onc(-c5ccc(Cl)cc5)c34)CC2)cc1	-3%	0%	/	/	/
CCOc1ccc(-c2cc(OC(=O)c3ccc(OC)cc3)c3c(C)oc(C)c3c(=O)c2)cc1	9%	?	/	/	/
CCOC(=O)C1CCCN(C2CC(=O)N(c3ccccc3)C2=O)C1 (centres undefined)	-7%	?	-3%	?	-2%
Cc1cccc(CS(=O)(=O)c2ncc(Cl)c(C(=O)Nc3nnc(C(C)C)s3)n2)c1	-1%	40µM*	66%	-6%	16%
N#CCCn1cc(C=C(C#N)C#N)c(-c2ccc(Cl)cc2)n1	-4%	1.3µM*	2%	-22%	-9%
CCCN(Cc1cccs1)C(=O)Nc1ccccc1C	14%	29%	/	/	/
CCOc1ccccc1CN1CCc2nc(N3CCN(c4ccccc4F)CC3)ncc2C1	-4%	7%	/	/	/
O=C(/C=C/c1cccc([N+](=O)[O-])c1)c1ccc([N+](=O)[O-])o1	/	/	6%	2%	/
SMILES	AmpC inh detg	Sm TGR inh	AMA1 RON2 block	RE007 growth inh	AmpC no deterg
CS(=O)(=O)c1ccc(C(=O)OCc2nnc(-c3ccccc3)o2)cc1[N+](=O)[O-]	-3%	1.4µM*	-18%	33%	14%
C=CCc1ccc(O)c(-c2ccc(O)c(CC=C)c2)c1	5%	45µM*	-16%	?	-43%
Cc1cc(C(=O)CCl)c(C)n1CCc1ccccc1	9%	8.9µM*	?	-10%	-5%[11.4 µM]
COc1cccc(/C=C(\C#N)c2nc3ccccc3c(=O)[nH]2)c1OC	?	1%	/	/	/
O=C(CSc1nc2c([nH]c3ccccc32)c(=O)n1-c1ccccc1F)Nc1ccccc1C(F)(F)F	8%	3%	/	/	/
O=C(O)c1cc(-c2ccco2)[nH]n1	-1%	50µM*	22%	-4%	-22%
COc1ccc(CNC(=O)CSc2nc(-c3ccc(OC)c(OC)c3)cc(C(F)(F)F)n2)cc1	2%	1%	/	/	/
CC(=O)c1sc(N/N=C2\CC3CC2C(C)C3(C)C)nc1C (centres undefined)	0%	1.6µM*	19%	6%	-20%
CCCOc1ccc(-c2nonc2NC(=O)c2cc(OC)c(OC)c(OC)c2)cc1OCCC	10%	-2%	/	/	/
CC(C)COc1ccc(Cc2cnc(N)nc2N)cc1	-7%	-2%	-18%	0%	-53%
COc1ccc(Cl)cc1NC(=O)c1sc2nc3n(c(=O)c2c1C)CCC3	-8%	-2%	/	/	/
Oc1c(CN2CCOCC2)cc(CN2CCOCC2)c(O)c1O	/	/	11µM*	3%	/
Cc1ccc(C)c(NC(=O)c2nc(S(=O)(=O)Cc3ccc(F)cc3)ncc2Cl)c1	6%	2.5µM*	/	/	/
Cn1c(=O)c2cn(-c3ccccc3)cc2n(C)c1=O	3%	-4%	4%	-9%	-5%
O=[N+]([O-])c1ccc(Nc2ccccn2)c([N+](=O)[O-])c1	-6%	-14%	-29%	-12%	0%
COCc1cc(C)nc(OCC(=O)N/N=C/c2ccc(-c3cc([N+](=O)[O-])ccc3C)o2)c1C#N	4%	0%	0%	5%	-10%
COc1ccc(C(=O)/C=C/C(=O)N(CC(=O)NC2CCCCC2)Cc2ccccc2OC)c(O)c1	3%	1µM*	0%	-3%	18%
Cc1ccc(-c2nc(-c3ccccn3)no2)cc1	-2%	5%	22%	16µM*	-8%
CCOC(=O)c1cc(-c2ccccc2)n(CCC(=O)NC2CCCCC2)c1C	-6%	16%	/	/	/
Cc1nc2ccc(C(C(F)(F)F)(C(F)(F)F)C(F)(F)F)cc2[nH]1	-5%	-33%	13%	28µM*	53%
COc1cc(CNCCN(C)C)c(Br)cc1OCC(=O)NCc1ccccc1	?	-2%	-9%	-12%	-7%
CC(=O)c1ccc(N2CCN(c3ncnc4c3c(-c3ccccc3)cn4-c3ccc(Cl)cc3)CC2)cc1	-4%	3%	/	/	/
CCCN(C(=O)c1nn(-c2ccc(OC)cc2)c(=O)c2c1c1ccccc1n2C)c1ccc(CC)cc1	1%	-8%	/	/	/
